Experimental data as given in PubChem BioAssay (NCI).
About 79,000 compounds went through this panel and 15% of them were active in at least one assay; those are over-represented in the sample as a whole. Activity calls are given as the source filed them. Cut-off read from the data, not from the text of the source: active = growth inhibition above about 70%; inactive = the rest.

Assays:
[1] = NCI Yeast Anticancer Drug Screen. Data for the rad50 strain (AID 155);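 note: 0% = growth of vehicle-only cultures of the same strain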; conditions: S. cerevisiae rad50 strain growth inhibition; at 50.0 µM; active compounds read high
Summary of the method: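 Readout: growth inhibition relative to vehicle-treated cultures. Compound exposure was carried out in a genetically defined yeast strain deficient in DNA damage repair.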

[2] = NCI Yeast Anticancer Drug Screen. Data for the mec2-1 strain (AID 157); conditions: S. cerevisiae mec2-1 strain, at 50.0 µM, active compounds read high
Summary of the method: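 Using mec2-1 yeast: add compound, measure growth, express inhibition versus vehicle-treated cultures.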

[3] = NCI Yeast Anticancer Drug Screen. Data for the sgs1 mgt1 strain (AID 161);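 note: 0% = growth of cultures given vehicle only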; conditions: S. cerevisiae sgs1 mgt1 strain, at 50.0 µM, active compounds read high
Summary of the method: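 Percent growth inhibition was derived by comparing compound-exposed mutant yeast with vehicle-exposed cultures. The strain carries alterations in DNA damage repair.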

[4] = NCI Yeast Anticancer Drug Screen. Data for the cln2 rad14 strain (AID 165);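 note: 0% = growth equal to vehicle treated cultures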; conditions: S. cerevisiae cln2 rad14 strain, at 50.0 µM, active compounds read high
Summary of the method: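 Yeast strain cln2 rad14, bearing defects in cell cycle control and DNA repair, serves as the test system; values reflect growth inhibition compared with vehicle.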

[5] = NCI Yeast Anticancer Drug Screen. Data for the bub3 strain (AID 167); conditions: S. cerevisiae bub3 mutant strain, at 50.0 µM, active compounds read high
Summary of the method: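 Readout: yeast growth inhibition, expressed relative to vehicle-only wells. The test organism is a mutant strain from a panel with lesions in DNA repair or checkpoint genes.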

[6] = NCI Yeast Anticancer Drug Screen. Data for the mlh1 rad18 strain (AID 175); conditions: S. cerevisiae mlh1 rad18 strain growth inhibition; at 50.0 µM; active compounds read high
Summary of the method: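 Steps: expose repair-defective yeast to compound; measure growth; express inhibition against vehicle-treated controls.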

Measured: growth inhibition

COc1ccc(C(=CCC(C)C2CCC3[C@@H]4C(OC(C)=O)CC5CC(OC(C)=O)CC[C@]5(C)C4CC(OC(C)=O)[C@]23C)c2ccc(OC)cc2)cc1 (stereo partly specified)
inactive: [1] 1.2% | [2] 1.4% | [3] -7.9% | [4] 13.5% | [5] 24.1% | [6] -6.05%

Cc1nn(C(=O)c2ccccn2)c(-c2ccccc2)c1N=Nc1ccc(S(=O)(=O)Nc2ncccn2)cc1
inactive: [1] 26.4% | [2] -6% | [3] 17.9% | [4] 12.5% | [5] 1.5% | [6] 40.4%

C=CCc1ccc(OC(=O)CC)c(OC)c1
inactive: [1] -8.1% | [2] -22.4% | [3] -16.4% | [4] -8.75% | [5] -10.8% | [6] -9.95%

O=S(=O)(O)CCS(=O)(=O)O
inactive: [1] -15.8% | [2] -19.3% | [3] -3.85% | [4] -51.3% | [5] 1.45% | [6] -45.9%

O=c1c2ccccc2oc2nc3ccc(Cl)cc3n12
inactive: [1] -6.3% | [2] -7.5% | [3] 0.45% | [4] -30.9% | [5] 10.6% | [6] -1.85%

CCOC/C(=N\NC(N)=O)c1ccccc1
inactive: [1] -16.8% | [2] -22.2% | [3] -22.9% | [4] -1.85% | [5] 9.3% | [6] -20.3%

CCOc1ccc(/C=C2\N=C(c3ccc([N+](=O)[O-])cc3)OC2=O)cc1
inactive: [1] 11.2% | [2] 19.8% | [3] 3% | [4] 3.45% | [5] 15.6% | [6] 8.15%

COc1cc(C2c3c(oc4ccccc4c3=O)Oc3oc4ccccc4c(=O)c32)cc(OC)c1O
inactive: [1] -17.4% | [2] 4.65% | [3] 5.25% | [4] 31.9% | [5] -0.3% | [6] -13.1%

N#CC(NCc1cccc(CNC(C#N)c2ccccc2)c1)c1ccccc1 (stereo unspecified)
inactive: [1] -4.8% | [2] 8.4% | [3] -28.1% | [4] -16.4% | [5] -28.7% | [6] -19.8%

O=C(COc1ccc(Cl)cc1Cl)Nc1ccc(N=Nc2ccccc2)cc1
inactive: [1] -0.5% | [2] 7.55% | [3] -1.95% | [4] -3.65% | [5] -2.8% | [6] 19.9%

NC(=O)CC1CCCCC1
inactive: [1] 8.3% | [2] -9% | [3] -7.05% | [4] 7.35% | [5] 17.2% | [6] -8.55%

C[Si](C)(C)O/C=C1/CCOC1=O
inactive: [1] 46.9% | [2] 45.7% | [3] -13.9% | [4] -6.5% | [5] -39.8% | [6] -45%

CC(CN(C)C)C(=O)c1ccccc1C(=O)O (stereo unspecified)
inactive: [1] -44.9% | [2] -24.9% | [3] -36% | [4] -35.2% | [5] -2.05% | [6] -16.7%

CCOC(=O)C1/C(=N\N=C2\c3c(nnp3N(CCOS(C)(=O)=O)CCOS(C)(=O)=O)C(C(=O)OCC)C(c3ccc(OC(C)=O)cc3)C2C(=O)OCC)c2c(nnp2N(CCOS(C)(=O)=O)CCOS(C)(=O)=O)C(C(=O)OCC)C1c1ccc(OC(C)=O)cc1 (stereo unspecified)
inactive: [1] 6.75% | [2] -0.05% | [3] -3.85% | [4] 4.25% | [5] 10.3% | [6] -4.5%

CC(C)(C)N(OC(=O)c1ccccc1)C(=O)c1ccccc1
inactive: [1] 3.25% | [2] 4.35% | [3] 0.4% | [4] 5.45% | [5] 0.6% | [6] 14.4%

N#Cc1cc2c(n(C3OC(CO)C(O)C(O)C3O)c1=S)CCCCC2 (stereo unspecified)
inactive: [1] -3.95% | [2] -16% | [3] -3.75% | [4] -0.75% | [5] 5.65% | [6] 24.1%

COc1ccc(-c2cc(C(=O)O)c3cccc(C)c3n2)cc1
inactive: [1] 35.6% | [2] -1.7% | [3] 35% | [4] 36.1% | [5] 23.8% | [6] 47.1%

[N-]=[N+]=NC[C@H]1OCO[C@H](CN=[N+]=[N-])[C@H]2OCCOCCOc3ccccc3OCCOCCO[C@@H]21
inactive: [1] -13.2% | [2] -9.65% | [3] -11.6% | [4] -15.6% | [5] -30.9% | [6] -18.1%

O=C(Nc1ccc(Cl)cc1C(=O)O)c1ccc([N+](=O)[O-])cc1
inactive: [1] 23.1% | [2] 18.2% | [3] 26.7% | [4] 38.8% | [5] 23.9% | [6] 53.2%

COc1ccccc1NC(=S)N/N=C/c1ccccn1
inactive: [1] -16.6% | [2] 15.9% | [3] 24.4% | [4] 8.95% | [5] 17.7% | [6] 14%

COc1cc(N)ccc1C(=O)NC(CCC(=O)O)C(=O)O (stereo unspecified)
inactive: [1] -14.5% | [2] -11.2% | [3] 24.9% | [4] -33.7% | [5] 17.9% | [6] -19.7%

CC(C)C(C(=O)O)N1C(=O)c2ccccc2C1=O (stereo unspecified)
inactive: [1] -16.2% | [2] -1.5% | [3] -12.2% | [4] -31.6% | [5] -16.1% | [6] -4.15%

C=C1C(=O)O[C@H]2[C@H]1[C@H](OC(=O)/C(C)=C\C)CC(=C)[C@@H]1[C@H](O)[C@H]3O[C@@]3(C)[C@@]12O
inactive: [1] 3.85% | [2] -14.8% | [3] 21.2% | [4] 5.25% | [5] -5.95% | [6] -18%

Cc1ccc2c(c1)nc1n2C(c2c(F)cccc2F)SC1 (stereo unspecified)
inactive: [1] 0.15% | [2] -6.45% | [3] 26.9% | [4] 13.4% | [5] 29.3% | [6] -3.7%

CSCNC(=O)Nc1ccccc1
inactive: [1] 30.4% | [2] 33.9% | [3] 19.1% | [4] 0.25% | [5] 15% | [6] 8.9%

c1ccc(/N=C2\c3ccccc3CN2c2ccccn2)nc1
inactive: [1] -21.9% | [2] 3.75% | [3] -7.6% | [4] -3.75% | [5] 9% | [6] -1.35%

CCOC(CO)OCC
inactive: [1] 28.9% | [2] -0.25% | [3] -3.4% | [4] 8.95% | [5] 13.6% | [6] -8%

CC(C)CCCC(C)C1CCC2C3C(O)CC4CCCCC4(C)C3CCC12C (stereo unspecified)
active: [1] 96.7% | [2] 97.8% | [3] 98% | [4] 95.2% | [5] 95.7% | [6] 97.9%

CCCCC(=O)CCCCCCCCC(=O)CCCC
inactive: [1] 0.7% | [2] -8.65% | [3] -19.8% | [4] -31.2% | [5] -4% | [6] -19.8%

Nc1nc(N)c2nonc2n1
inactive: [1] -3.7% | [2] -20.8% | [3] -10.8% | [4] -26.2% | [5] -2.85% | [6] 2%

COc1ccc(Nc2nc3c([nH]2)c(=O)n(C)c(=O)n3C)cc1
inactive: [1] -15.6% | [2] 5.1% | [3] -11.3% | [4] 6.9% | [5] -1.3% | [6] 13.3%

CN(C)c1ccc(/C=C(/C(=O)O)c2csc(-c3nc(/C(=C\c4ccc(N(C)C)cc4)C(=O)O)cs3)n2)cc1
inactive: [1] 34.8% | [2] 9.45% | [3] 10.2% | [4] -19.8% | [5] 13.2% | [6] 25.4%

Cc1cc(NC(=O)NC(=O)c2ccccc2NC(=O)CN(C)C)ccc1Oc1ncc(Br)cn1
inactive: [1] -10.3% | [2] -28.9% | [3] 0.5% | [4] -6.2% | [5] -21% | [6] -26.7%

CC(C)CCN(C(=O)CCl)c1ccccc1
inactive: [1] 59% | [2] 32.6% | [3] 52.4% | [4] 15.1% | [5] 33.5% | [6] 63.8%

c1ccc(-c2cc[c]([Sn]([c]3ccccc3)([c]3ccccc3)[c]3ccccc3)cc2)cc1
active: [1] 95.2% | [2] 98.5% | [3] 96.8% | [4] 99.2% | [5] 99% | [6] 98.2%

Cc1cc(Cl)ccc1N=NC(=O)NNc1ccc(Cl)cc1C
inactive: [1] 35.2% | [2] -15.2% | [3] -7.05% | [4] -21.9% | [5] -7.2% | [6] -19.5%
